Most compounds without a hit are left out; they make up all but 11% or so of the library.
HP1b binding inh – blocks HP1-beta chromodomain binding to methylated histone tails | P83916 | AlphaScreen HP1-beta / biotin-H3K9me3 peptide binding | Potency, µM (doses to about 114 µM), usual class: inhibitors | hit rate 0.56% among 390,000; further: nearly all actives have a fitted effect of over 70% in size
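AlphaScreen: HP1-beta (50 nM) preformed 30 min with biotin-H3(1-18)K9me3 peptide (50 nM) in PBS pH 7.4, 0.01% Tween-20. Compound added for 30 min at RT, then streptavidin donor/nickel chelate acceptor beads (10 ug/mL) for 30 min.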
PI5P4Ka inh – PI5P4K alpha (human) kinase inhibition; PI5P4Kalpha enzyme, ADP-Glo luminescence, 60 min; active compounds read low; max response, %; hit rate 1.2% among 330,000; AID 652105; active means max response of -50% or lower; inconclusive means between -30% and -50%; inactive means -30% or higher; further: value at the top dose of about 77 µM
Target sequence (P48426 whole entry, looked up): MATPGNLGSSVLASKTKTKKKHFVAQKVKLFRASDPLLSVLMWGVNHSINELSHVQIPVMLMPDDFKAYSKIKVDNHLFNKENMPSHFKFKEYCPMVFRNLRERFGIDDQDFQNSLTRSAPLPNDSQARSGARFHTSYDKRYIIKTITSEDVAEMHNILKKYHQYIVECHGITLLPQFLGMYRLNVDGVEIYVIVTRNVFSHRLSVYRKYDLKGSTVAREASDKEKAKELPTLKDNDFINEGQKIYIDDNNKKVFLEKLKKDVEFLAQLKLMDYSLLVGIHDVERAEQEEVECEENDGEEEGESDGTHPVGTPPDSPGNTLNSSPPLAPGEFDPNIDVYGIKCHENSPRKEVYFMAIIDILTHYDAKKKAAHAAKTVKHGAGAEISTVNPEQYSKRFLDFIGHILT
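Enzyme plus substrate dispensed, test compounds pinned in, then ATP (5 microM final) added. After 60 min at RT, ADP-Glo reagent 1 for 45 min and reagent 2 for 30 min preceded luminescence imaging.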
G9a block – inhibitors of human histone lysine methyltransferase G9a; G9a H3K9 monomethylation, AlphaScreen, 2 h; Potency, µM (titrated, usually from 102 µM), hits mostly inhibitors; Q96KQ7; hit rate 8.8% among 350,000; further: nearly all actives have a fitted effect of over 75% in size
Target sequence (Q96KQ7 913-1193 limits assumed): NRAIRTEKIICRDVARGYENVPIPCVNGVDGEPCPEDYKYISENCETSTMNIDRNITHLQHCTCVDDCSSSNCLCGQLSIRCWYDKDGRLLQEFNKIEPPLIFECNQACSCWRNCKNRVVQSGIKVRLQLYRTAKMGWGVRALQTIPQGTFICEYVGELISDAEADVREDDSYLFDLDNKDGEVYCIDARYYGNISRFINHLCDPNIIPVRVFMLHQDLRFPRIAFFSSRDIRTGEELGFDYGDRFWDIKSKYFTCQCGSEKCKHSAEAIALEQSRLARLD
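Using a bead-based AlphaScreen, monomethylated H3K9 product from 2 h room-temperature reactions (G9a 20 nM, peptide 500 nM, SAM 20 uM) was detected with 0.5 ug/mL rabbit anti-H3K9me1 antibody.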
L3MBTL1 inh – inhibitors of human L3MBTL1. AlphaScreen L3MBTL1–H3K9me1 peptide binding. Q9Y468. AID 485360. Potency, µM (series often up to 57.1 µM), hits mostly inhibitors. hit rate 0.66% among 230,000; further: nearly all actives have a fitted effect of over 60% in size
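L3MBTL1 50 nM + b-AHA-H3(1-15)K9me1 75 nM, 30 min RT; compound added, 30 min RT; streptavidin donor/Ni-chelate acceptor beads 10 ug/mL each final, 30 min RT dark; AlphaScreen read.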
JMJD2A Tudor inh – JMJD2A Tudor domain (human) inhibition. hit rate 4.4% among 390,000. Potency, µM (series often up to 114 µM), actives largely listed as inhibitors. O75164. AID 504339. AlphaScreen JMJD2A-Tudor / H3K4me3 peptide binding; further: nearly all actives have a fitted effect of over 50% in size
BAZ2B block – inhibitors of human BAZ2B bromodomain; Potency, µM (titrated, usually from 114 µM), actives largely listed as inhibitors; Q9UIF8; AlphaScreen BAZ2B-H3K14Ac peptide displacement; hit rate 4.4% among 360,000; AID 504333; further: nearly all actives have a fitted effect of over 60% in size
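Complex of BAZ2B and biotin-H3K14Ac (50 nM apiece) forms over 30 min at RT, then faces library compounds up to 110 uM for another 30 min; AlphaScreen beads added, 20 min dark incubation, luminescence read.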
Hits are given with their value; n = inactive; u = inconclusive; x = no result given; [ ] = remark or other dose. Unless noted, the call rests on the fitted dose curve; in most records, active means well fitted inhibition curve with a large enough effect; inconclusive means small, poorly fitted or top-dose-only effect; inactive means no such curve, though single readings can be large or run the other way.

SMILES | HP1b binding inh | PI5P4Ka inh | G9a block | L3MBTL1 inh | JMJD2A Tudor inh | BAZ2B block
COc1ccc(CN(Cc2ccccn2)S(=O)(=O)c2ccc(-n3cnnn3)c(OC)c2)cc1 | n | x | 50µM | n | n | n
COc1ccc(/C=C\C(=O)c2c(O)ccc3c(C)cc(=O)oc23)cc1 | n | n | u | x | n[11.4 µM] | u
N=c1c2c(ncn1Cc1ccco1)Oc1ccc3ccccc3c1C2c1ccccc1 (stereo unspecified) | u | n | u | n | u | 44.7µM
COc1cccc(CN2C(=O)c3ccccc3Sc3ccc(C(=O)NCCc4ccc(C)cc4)cc32)c1 | n | x | n | x | n | x
O=C(O)c1cc(O)c2c(c1)C(=O)c1cccc(O)c1C2=O | u | -91 | 40µM | u | 56µM | 50µM
O=C1[C@@H]2Cc3c([nH]c4ccccc34)C(c3cccc([N+](=O)[O-])c3)N2C(=O)CN1C1CCN(Cc2ccccc2)CC1 (stereo partly specified) | x | x | n[0.501 µM] | x | x | 25.1µM
CCCCC(=O)Nc1ccc(N2CCCC2)cc1 | n | n | x | x | u | x
Cc1nn(-c2ccccc2)c(C)c1/C=N/n1c(-c2ccc(Cl)cc2)n[nH]c1=S | n | n | 5µM | n | u | n
Cc1ccc(S(=O)(=O)N2CCN(C(=O)C(C)Cn3nc(C)c(C)c3C)CC2)cc1C (stereo unspecified) | n | n | 50µM | x | n | n
CCOc1ccccc1N1CCN(c2nc(N)c(C#N)c(CC#N)c2C#N)CC1 | n | -67.1 | u | n[11.4 µM] | n | u
COC(=O)c1ccc(C2NC(C(=O)O)CS2)cc1 (stereo unspecified) | n | x | 3.5µM | x | 6.3µM | u
COc1cc(C(=O)NC2=C(C#N)CCC2)cc(OC)c1OC | n | n | 50.1µM | n | n | n
CCc1ccc(-n2nc(C)c3c(C)cc(=O)n(CC(=O)Nc4ccc(OC)c(OC)c4)c32)cc1 | n | x | n | x | n | n
COc1ccc(NC(=O)c2c(N)no[n+]2[O-])cc1 | n | n | n | n | n | n
CCCCc1ccc(C2C3=C(CC(C)(C)CC3=O)NC3=C2C(=O)c2ccccc23)cc1 (stereo unspecified) | u | n | u | n | u | u
CCc1n[nH]c(=S)n1/N=C/C(C)=C\c1ccccc1 | n | n | n[0.501 µM] | n[2.29 µM] | 25µM | 56µM
Oc1ccc(Cl)cc1C1C=C(c2ccc3c(c2)OCO3)NC(c2ccc(C(F)(F)F)cc2)N1 (stereo unspecified) | n | x | x | x | n | x
CC(=NN(Cc1ccccc1)c1ccccc1)c1ccccc1 | n | n | x | x | n | x
O=C(CSc1oc(-c2cccs2)nc1S(=O)(=O)c1ccccc1)Nc1ccc(F)cc1 | n | x | u | x | n | n
O=C(CCCN1C(=O)/C(=C\c2cccs2)SC1=S)Nc1ccccc1O | x | n | x | x | x | x
Cc1cc2nn(-c3ccccc3)nc2cc1NC(=O)COc1ccc(Cl)cc1 | n | x | n | x | n | n
O=C(O)[C@H]1CCCC[C@H]1C(=O)Nc1ccc(Nc2ccccc2)cc1 | n | n | 8.9µM | n | n | n
N#CC1=C(N)Oc2n[nH]c(-c3cccs3)c2C1c1cccnc1 (stereo unspecified) | n | -50 | u | n | n | n
C=C1/C(=C\C=C2/CCC[C@]3(C)[C@@H]([C@H](C)/C=C/[C@@H](O)C4CC4)CC[C@@H]23)C[C@@H](O)C[C@@H]1O | x | x | n[12.7 µM] | x | x | x
C[N+](C)(C)CCNC(=O)c1ccccc1 | x | n | x | x | x | x
SMILES | HP1b binding inh | PI5P4Ka inh | G9a block | L3MBTL1 inh | JMJD2A Tudor inh | BAZ2B block
Cc1cccc(-n2nnc(-c3nc(-c4cccs4)no3)c2N)c1 | n | x | n | x | n | n
NC(=O)NC(=O)CC1S/C(=N/N=C/c2ccccc2)NC1=O (stereo unspecified) | n | n | n | n | n | n
COc1ccccc1NC(=O)N(C)C[C@@H]1OCc2cnnn2CCCC(=O)N([C@@H](C)CO)C[C@@H]1C | x | n | x | x | x | x
Brc1ccc(-c2ccc(C3Nc4cccc5cccc(c45)N3)o2)cc1 | x | x | n[0.501 µM] | n | x | n
CC(C)(C)Cc1nnc(NC(=O)c2ccc([N+](=O)[O-])cc2)s1 | n | n | n | n | n | n
O=C(N/N=C/c1cc(Cl)cc([N+](=O)[O-])c1O)c1cccc(S(=O)(=O)N2CCOCC2)c1 | n | u | 50µM | u | 40µM | 25µM
Clc1ccc(CN2CCN(c3ncnc4scc(-c5cccs5)c34)CC2)cc1 | n | n | 32µM | x | n | n
Cc1cc(-c2cc(-c3ccc(Cl)cc3)nc(N)c2C#N)co1 | n | -69 | u | n | 40µM | u
CC1Cn2c(nnc2-c2cc3ccccc3cc2O)S1 (stereo unspecified) | n | x | u | n | n | n
Cc1ccc(N2C(=O)CC(Sc3ccccc3C(=O)O)C2=O)cc1C (stereo unspecified) | n | n | 1.6µM | n | n[11.4 µM] | n
O=C(CNc1cc(S(=O)(=O)N2CCOCC2)ccc1NCC1CCCO1)Nc1ccccc1F (stereo unspecified) | n | n | n | x | n | n
O=[N+]([O-])c1ccc(O)c(C=Nc2ccc3nc(-c4ccccc4)[nH]c3c2)c1 | n | u | n | n | n | n
C=CCNC(=O)/C(C#N)=C/c1c(N2CCN(c3ccc(OC)cc3)CC2)nc2c(C)cccn2c1=O | u | n | n[2.33 µM] | x | 25.1µM | u
COc1ccc(Cc2nnc(NC(=O)C3CCN(C(=O)c4ccco4)CC3)s2)cc1 | n | n | 79µM | x | n | n
O=C(N/N=C/c1cc(Br)cc(Br)c1O)c1cccc(S(=O)(=O)N2CCOCC2)c1 | n | n | n | x | 89µM | n
O=C1CC(c2ccco2)Cc2nc(N3CCc4ccccc4C3)ncc21 (stereo unspecified) | n | n | 44.7µM | n | n | u
CCc1ccc(NC(=O)c2cc(S(=O)(=O)N3CCCCCC3)ccc2F)cc1 | n | x | n | x | n | n
COc1ccc(-c2csc(NC(=O)CCCc3nc4ccccc4c(=O)[nH]3)n2)cc1OC | n | u | 40µM | n | n | n
CC(C)[C@H](N)c1nnc(SCc2ccc(Cl)cc2)o1 | n | n | x | n | 14µM | n
C/C(CCC1CC(C)(C)OC1=O)=N\NC(N)=S (stereo unspecified) | n | n | 8.9µM | n | 79µM | u
CCOc1ccc2[nH]cc(S(=O)(=O)c3ccc(Cl)cc3)c(=O)c2c1 | n | n | 70.8µM | x | n | u
CCOC(=O)c1ccc(NC(=O)c2c(Cl)cc(C)nc2C)cc1 | n | n | 50.1µM | n | n | n
O=C(C1CCCO1)N1CCN(S(=O)(=O)c2ccccc2)CC1 (stereo unspecified) | n | x | u | n | n | n
O=c1c(-c2ccco2)[n+]([O-])c2ccccc2n1OCc1ccccc1[N+](=O)[O-] | n | n | 35µM | n | n | n
COc1cc(OC)cc(C(=O)NCC(=O)OCC(=O)c2ccc3c(c2)-c2ccccc2C3)c1 | n | n | 35µM | n | n | n
SMILES | HP1b binding inh | PI5P4Ka inh | G9a block | L3MBTL1 inh | JMJD2A Tudor inh | BAZ2B block
C/C=C/c1ccc(OCCCNCC(C)O)c(OC)c1 (stereo unspecified) | n | n | n[12.7 µM] | n | n | n
C(=N\Nc1nn[nH]n1)/c1ccccc1 | n | x | 35.5µM | x | 89.1µM | u
COc1cc(NC(=O)c2ccc(F)cc2)c(OC)cc1NC(=O)CN1CCOCC1 | n | n | n[12.7 µM] | n | n | n
COc1ccc(NC2CC(=O)N(c3cccc(C)c3)C2=O)cc1 (stereo unspecified) | n | x | n | n | n | n
COc1ccc(Nc2nc(N/N=C/c3ccc(N(C)C)cc3)nc(C)c2[N+](=O)[O-])cc1 | n | n | 5µM | u | u | u
Cc1noc(C)c1-c1cc(NCCN2CCOCC2)ncn1 | x | x | n[0.501 µM] | x | x | x

Screens (PubChem BioAssay)
